Active and inactive are the calls of the source. The calls were made as follows: active = hit-call score of the fitted dose curve at least 0.9, where 1 is the maximum; inactive = score below 0.9.
Experiments:
[1] = ATG_CRE_CIS: Attagene CIS-FACTORIAL HepG2 Assay for human cAMP Responsive Element (CRE) binding protein 3 (AID 2282926); details: HepG2 CRE cis-reporter, Attagene multiplexed mRNA; actives raise or lower the signal
In short: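 Transfected HepG2 were treated for 24 hours, then RNA was extracted and reporter cDNA amplified with sequence-specific primers. Labelled fragments were separated by capillary electrophoresis, and the CRE signal was fitted bidirectionally with DMSO as baseline.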

[2] = biological target: CCAAT/enhancer-binding protein beta (Homo sapiens) (UniProt P17676); test: ATG_C_EBP_CIS: Attagene CIS-FACTORIAL HepG2 Assay for human CCAAT/Enhancer Binding Protein (C/EBP) beta (AID 2282927); details: HepG2 Attagene cis-factorial transcription factor reporter; actives raise or lower the signal
CCAAT/enhancer-binding protein beta (Homo sapiens), sequence (P17676 whole entry, looked up): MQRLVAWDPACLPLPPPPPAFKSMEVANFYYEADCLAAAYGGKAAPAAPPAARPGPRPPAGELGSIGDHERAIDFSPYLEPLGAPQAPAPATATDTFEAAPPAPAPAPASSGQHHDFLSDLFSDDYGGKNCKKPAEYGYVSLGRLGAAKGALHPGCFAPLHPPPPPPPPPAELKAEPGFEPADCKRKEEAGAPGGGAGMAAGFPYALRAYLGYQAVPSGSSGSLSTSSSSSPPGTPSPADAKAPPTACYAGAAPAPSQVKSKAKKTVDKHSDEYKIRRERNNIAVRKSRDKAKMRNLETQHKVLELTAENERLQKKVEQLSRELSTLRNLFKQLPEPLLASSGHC
In short: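 HepG2 transiently transfected with multiplexed reporter units under cis-regulatory promoters reporting endogenous C/EBPb activity. After 24 h exposure, reporter mRNA assayed by RT-PCR, fluorescent labelling, HpaI digestion and capillary electrophoresis; bidirectional fitting versus DMSO.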

[3] = ATG_CMV_CIS: Attagene CIS-FACTORIAL HepG2 Assay for human CMV (Internal Marker) (AID 2282928); details: HepG2 CMV promoter reporter, transcription factor profiling; actives raise or lower the signal;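 also: endpoint acts as a background internal control marker rather than a target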
In short: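 After transient transfection of HepG2 with reporter transcription units driven by cis-regulatory promoters, cells receive test chemical for 24 h. Labeled reporter amplicons, digested with HpaI, are sized and quantified by capillary electrophoresis against DMSO.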

[4] = biological target: Aryl hydrocarbon receptor (Homo sapiens) (UniProt P35869); test: ATG_Ahr_CIS: Attagene CIS-FACTORIAL HepG2 Assay for human Aryl Hydrocarbon Receptor (Ahr) (AID 2282930); details: HepG2 AhR cis-factorial reporter transcription; actives raise or lower the signal
Aryl hydrocarbon receptor (Homo sapiens), sequence (P35869 whole entry, looked up): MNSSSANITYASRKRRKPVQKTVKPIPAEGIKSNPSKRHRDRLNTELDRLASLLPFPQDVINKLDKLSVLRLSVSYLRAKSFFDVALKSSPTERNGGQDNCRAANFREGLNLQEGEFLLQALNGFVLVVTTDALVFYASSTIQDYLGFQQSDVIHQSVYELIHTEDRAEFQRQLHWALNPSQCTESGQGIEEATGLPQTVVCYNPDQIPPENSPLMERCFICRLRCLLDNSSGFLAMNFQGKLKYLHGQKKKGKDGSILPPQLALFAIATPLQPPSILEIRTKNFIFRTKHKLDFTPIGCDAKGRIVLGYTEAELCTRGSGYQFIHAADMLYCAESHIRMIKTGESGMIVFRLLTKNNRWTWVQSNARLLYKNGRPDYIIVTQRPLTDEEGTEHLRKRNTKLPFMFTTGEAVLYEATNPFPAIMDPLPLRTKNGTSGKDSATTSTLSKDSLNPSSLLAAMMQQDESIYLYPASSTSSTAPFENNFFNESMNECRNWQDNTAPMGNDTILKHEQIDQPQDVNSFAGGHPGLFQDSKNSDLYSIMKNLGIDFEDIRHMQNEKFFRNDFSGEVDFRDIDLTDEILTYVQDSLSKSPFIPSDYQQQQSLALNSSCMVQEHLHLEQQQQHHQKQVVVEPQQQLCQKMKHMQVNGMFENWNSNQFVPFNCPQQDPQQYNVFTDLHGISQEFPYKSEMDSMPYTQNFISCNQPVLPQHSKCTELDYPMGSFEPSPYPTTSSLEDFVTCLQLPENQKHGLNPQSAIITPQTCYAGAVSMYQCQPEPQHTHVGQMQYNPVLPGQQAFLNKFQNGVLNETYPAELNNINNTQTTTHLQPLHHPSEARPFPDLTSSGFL
In short: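 HepG2 cells transiently transfected with cis-element-driven multiplexed reporter units; endogenous AhR activity read as reporter mRNA 24 h after dosing, via RT-PCR, 6-FAM labelling, HpaI digestion and capillary electrophoresis. Bidirectional fit relative to DMSO.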

[5] = ATG_AP_1_CIS: Attagene CIS-FACTORIAL HepG2 Assay for human Activator Protein 1 (AP-1) (AID 2282931); details: HepG2 Attagene cis-factorial AP-1 reporter mRNA; actives raise or lower the signal
In short: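 Readout is reporter transcript level from endogenous transcription factor activity, quantified by RT-PCR with fluorescent primer extension and capillary electrophoresis. Transiently transfected HepG2 cells, 24 h exposure. Curves fitted both directions versus DMSO.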

[6] = ATG_BRE_CIS: Attagene CIS-FACTORIAL HepG2 Assay for human Bone Morphogenetic Protein (BMP) Response Element (BRE) (AID 2282933); details: HepG2 BMP response element reporter, Attagene transcription factor profiling; actives raise or lower the signal
In short: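 Transient MRTU transfection of human HepG2 liver cells; 24 h compound treatment; total RNA isolated, reverse-transcribed, PCR-amplified, 6-FAM labelled, HpaI-cut, capillary electrophoresis. DMSO = negative control/baseline, bidirectional fit.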

[7] = biological target: Transcription factor E2F1 (Homo sapiens) (UniProt Q01094); test: ATG_E2F_CIS: Attagene CIS-FACTORIAL HepG2 Assay for human E2F Transcription Factor 1 (AID 2282935); details: HepG2 Attagene cis-reporter, E2F reporter RNA transcripts; actives raise or lower the signal
Transcription factor E2F1 (Homo sapiens), sequence (Q01094 whole entry, looked up): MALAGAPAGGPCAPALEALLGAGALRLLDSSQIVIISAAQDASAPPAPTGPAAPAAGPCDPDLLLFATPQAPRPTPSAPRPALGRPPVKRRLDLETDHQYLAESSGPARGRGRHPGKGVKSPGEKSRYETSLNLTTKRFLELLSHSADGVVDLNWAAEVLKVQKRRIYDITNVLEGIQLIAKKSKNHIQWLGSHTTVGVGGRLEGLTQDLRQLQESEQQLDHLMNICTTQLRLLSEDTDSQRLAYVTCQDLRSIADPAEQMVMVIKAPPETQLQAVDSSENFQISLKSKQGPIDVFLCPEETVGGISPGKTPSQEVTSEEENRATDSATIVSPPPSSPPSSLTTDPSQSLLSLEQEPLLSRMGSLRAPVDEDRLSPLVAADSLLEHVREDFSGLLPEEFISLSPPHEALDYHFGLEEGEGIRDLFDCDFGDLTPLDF
In short: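 Endogenous E2F1 activity read through cis-promoter reporter units transfected into HepG2. After 24 h compound treatment, reporter mRNA measured by RT-PCR, HpaI digestion and capillary electrophoresis. Bidirectional fit versus DMSO.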

[8] = ATG_E_Box_CIS: Attagene CIS-FACTORIAL HepG2 Assay for human Enhancer Box (E-box) (AID 2282936); details: HepG2 E-box cis-reporter transcription, actives raise or lower the signal
In short: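 HepG2 cells transiently transfected with multiplexed cis-element reporter units, dosed 24 h; reporter mRNA quantified by RT-PCR, 6-FAM labelling, HpaI digestion and capillary electrophoresis. E-box (USF1) signal fitted bidirectionally vs DMSO.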

[9] = ATG_M_61_CIS: Attagene CIS-FACTORIAL HepG2 Assay for M61 Transcription Factor (Internal Marker) (AID 2282937); details: HepG2 Attagene CIS-FACTORIAL M61 internal marker reporter; actives raise or lower the signal
In short: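 Readout is reporter mRNA by RT-PCR, fluorescent primer extension and capillary electrophoresis, with gain or loss fitted relative to DMSO. Transfected HepG2 cells carrying endogenous-TF-driven cis reporters were exposed to chemicals for 24 hours.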

[10] = ATG_EGR_CIS: Attagene CIS-FACTORIAL HepG2 Assay for human Early Growth Response 1 (EGR1) (AID 2282938); details: HepG2 Attagene CIS-FACTORIAL EGR reporter mRNA; actives raise or lower the signal
In short: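 After 24 h compound exposure, RNA from reporter-transfected HepG2 cells was reverse-transcribed, PCR-amplified, fluorescently labelled and resolved by capillary electrophoresis. EGR1 reporter transcript changes, up or down, were fitted against DMSO, reflecting endogenous transcription-factor activity.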

[11] = ATG_M_19_CIS: Attagene CIS-FACTORIAL HepG2 Assay for M19 Transcription Factor (Internal Marker) (AID 2282939); details: HepG2 Attagene CIS-FACTORIAL M19 internal marker reporter; actives raise or lower the signal
In short: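 Transfect HepG2 with MRTU reporter library → dose chemical, 24 h → isolate total RNA, reverse-transcribe with oligo(dT) → PCR, 6-FAM label, HpaI cut (2 h, 37 C) → capillary electrophoresis. Bidirectional fit vs DMSO.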

[12] = ATG_ERE_CIS: Attagene CIS-FACTORIAL HepG2 Assay for Estrogen Response Element (ERE) (AID 2282940); details: HepG2 ERE cis-reporter, Attagene RNA transcript; actives raise or lower the signal
In short: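 Transient MRTU transfection of human HepG2; cis-element promoters; 24 h dosing; total RNA → RT (oligo dT) → PCR → 6-FAM primer extension → HpaI digest → CE fluorescence. Bidirectional fit, DMSO baseline.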

[13] = ATG_Ets_CIS: Attagene CIS-FACTORIAL HepG2 Assay for human Erythroblast Transformation Specific (ETS) (AID 2282941); details: HepG2 ETS cis-reporter transcription, actives raise or lower the signal
In short: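 Human HepG2 hepatoma cells were transiently transfected with promoter-driven reporter constructs and treated for 24 hours. Reporter transcripts were quantified by RT-PCR with fluorescent primer extension; bidirectional curve fitting used DMSO as reference.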

[14] = biological target: Hepatocyte nuclear factor 3-beta (Homo sapiens) (UniProt Q9Y261); test: ATG_FoxA2_CIS: Attagene CIS-FACTORIAL HepG2 Assay for human Forkhead box A2 (FOXA2) (AID 2282942); details: HepG2 cis-reporter transcription factor activity, 24 h; actives raise or lower the signal
Hepatocyte nuclear factor 3-beta (Homo sapiens), sequence (Q9Y261 whole entry, looked up): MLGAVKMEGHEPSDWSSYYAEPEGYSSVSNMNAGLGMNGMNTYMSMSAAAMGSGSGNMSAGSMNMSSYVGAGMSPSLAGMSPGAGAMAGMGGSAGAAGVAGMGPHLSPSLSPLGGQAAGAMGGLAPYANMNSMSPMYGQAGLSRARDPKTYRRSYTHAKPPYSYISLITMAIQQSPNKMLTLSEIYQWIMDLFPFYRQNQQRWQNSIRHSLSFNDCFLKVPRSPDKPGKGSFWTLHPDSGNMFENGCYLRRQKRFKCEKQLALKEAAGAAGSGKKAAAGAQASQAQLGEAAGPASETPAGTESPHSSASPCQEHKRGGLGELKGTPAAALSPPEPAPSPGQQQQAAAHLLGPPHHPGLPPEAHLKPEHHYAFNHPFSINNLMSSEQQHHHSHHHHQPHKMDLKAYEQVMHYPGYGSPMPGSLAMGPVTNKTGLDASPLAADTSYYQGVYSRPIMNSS
In short: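 Endogenous transcription factor activity is captured via cis-element-driven reporter transcripts in transfected HepG2. Total RNA taken at 24 h post-dosing; labelled RT-PCR products resolved by capillary electrophoresis. Gain or loss fitted versus DMSO.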

[15] = ATG_FoxO_CIS: Attagene CIS-FACTORIAL HepG2 Assay for human Forkhead box O (FoxO) (AID 2282943); details: HepG2 Attagene cis-reporter, FoxO element, mRNA; actives raise or lower the signal
In short: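 HepG2 cells transiently transfected with cis-element-driven reporter units report endogenous FoxO activity. After 24 h chemical exposure, reporter mRNA quantified by RT-PCR, fluorescent labeling, HpaI digestion and capillary electrophoresis; bidirectional fit versus DMSO.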

[16] = ATG_GATA_CIS: Attagene CIS-FACTORIAL HepG2 Assay for human GATA Binding Protein (AID 2282944); details: HepG2 GATA cis-element reporter, Attagene multiplex mRNA; actives raise or lower the signal
In short: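 Transient MRTU transfection, HepG2, 24 h compound exposure. Total RNA → oligo(dT) RT → PCR → 6-FAM primer extension → HpaI cut → CE. Bidirectional fit vs DMSO.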

Measured: AC50

c1ccc2c(c1)-c1ccc3ccc4cccc5cc-2c1c3c45
active: [4] 543 nM | [12] 374 nM | [14] 381 nM
inactive: all other assays above

— PubChem BioAssay (EPA / NIEHS)
